Laboratory results as given in PubChem BioAssay (NCI).
About 79,000 compounds went through this panel and 15% of them were active in at least one assay; those are over-represented in the sample as a whole. Active and inactive are the calls of the source. Cut-off read from the data, not from the text of the source: active = growth inhibition above about 70%; inactive = the rest.

What was measured:
[1] = NCI Yeast Anticancer Drug Screen. Data for the rad50 strain (AID 155);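 note: 0% = growth of vehicle-only cultures of the same strain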; settings: S. cerevisiae rad50 strain growth inhibition; at 50.0 µM; stronger effect = higher value
Summary of the method: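 DNA repair mutant yeast, compound exposure, growth read-out; inhibition is taken relative to vehicle.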

[2] = NCI Yeast Anticancer Drug Screen. Data for the mec2-1 strain (AID 157); settings: S. cerevisiae mec2-1 strain, at 50.0 µM, stronger effect = higher value
Summary of the method: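 Strain: mec2-1 (DNA repair/cell cycle alteration). Compound exposure, then growth measured; inhibition expressed relative to vehicle.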

[3] = NCI Yeast Anticancer Drug Screen. Data for the sgs1 mgt1 strain (AID 161);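 note: 0% = growth of cultures given vehicle only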; settings: S. cerevisiae sgs1 mgt1 strain, at 50.0 µM, stronger effect = higher value
Summary of the method: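 Read-out: growth inhibition vs vehicle controls. Cells: mutant yeast strain deficient in DNA damage repair.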

[4] = NCI Yeast Anticancer Drug Screen. Data for the cln2 rad14 strain (AID 165);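 note: 0% = growth equal to vehicle treated cultures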; settings: S. cerevisiae cln2 rad14 strain, at 50.0 µM, stronger effect = higher value
Summary of the method: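 Compounds are applied to the cln2 rad14 yeast strain, and growth is then compared with that of vehicle-treated cultures to give inhibition.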

[5] = NCI Yeast Anticancer Drug Screen. Data for the bub3 strain (AID 167); settings: S. cerevisiae bub3 mutant strain, at 50.0 µM, stronger effect = higher value
Summary of the method: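 In this screen, a yeast mutant lacking normal mitotic checkpoint function is challenged with compound. Relative growth versus vehicle gives the inhibition value.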

[6] = NCI Yeast Anticancer Drug Screen. Data for the mlh1 rad18 strain (AID 175); settings: S. cerevisiae mlh1 rad18 strain growth inhibition; at 50.0 µM; stronger effect = higher value
Summary of the method: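 Read-out is yeast growth inhibition, calculated against vehicle-only controls. The compound was applied to a strain engineered with DNA damage repair alterations.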

Measured: growth inhibition

Cc1nc2ccccc2nc1C
inactive: [1] -15.2% | [2] -1.8% | [3] -8.85% | [4] 1.2% | [5] -2.35% | [6] 4.85%

CNS(=O)(=O)c1ccc(C)cc1
inactive: [1] 2.15% | [2] -6% | [3] 0.6% | [4] 3.25% | [5] 0.45% | [6] 0.35%

CC12CCC(O)CC1=CCC1C2CCC2(C)C(C(O)CC(O)(C(F)(F)F)C(F)(F)F)CCC12 (stereo not given)
inactive: [1] 30.1% | [2] 48% | [3] 47.9% | [4] 3.95% | [5] 25.9% | [6] 40.5%

O=C(O)c1ccc(OC2CCCCC2)cc1
inactive: [1] 6.85% | [2] 12.1% | [3] 42.1% | [4] 18.6% | [5] 11.4% | [6] 30.9%

CCCCCCCCCCCC[Si](c1ccccc1)(c1ccccc1)c1ccccc1
inactive: [1] 9.3% | [2] 6.2% | [3] 26.1% | [4] 22.9% | [5] 1% | [6] 24.5%

Cc1onc(-c2ccccc2)c1C(=O)N1CCCN2C(=O)c3ccccc3C21 (stereo not given)
inactive: [1] -0.3% | [2] -11.1% | [3] 15.8% | [4] 2% | [5] 22.3% | [6] 15.8%

O=C(CI)NCC(O)CNC(=O)CI
inactive: [1] 16.9% | [2] 13.9% | [3] 18% | [4] 27.6% | [5] 9.2% | [6] 36.5%

FC(F)(F)C(F)(F)C(F)(F)C(F)(F)C(F)(F)C(F)(F)C(F)(F)c1noc(C(F)(F)C(F)(F)C(F)(F)C(F)(F)C(F)(F)C(F)(F)C(F)(F)F)n1
inactive: [1] -0.55% | [2] 6.5% | [3] -5.4% | [4] -5.25% | [5] 0.85% | [6] 17.4%

C[N+]1(C)CCCC(c2ccccc2)(c2ccccc2)C(O)C1 (stereo not given)
inactive: [1] 10.8% | [2] 7.15% | [3] 11.2% | [4] 23.4% | [5] -2.65% | [6] 11.9%

O=C(Nc1ccc(Cc2ccc(NC(=O)Nc3nc4ccccc4s3)cc2)cc1)Nc1nc2ccccc2s1
inactive: [1] -5.15% | [2] -17.4% | [3] -2.25% | [4] 19.2% | [5] 21.6% | [6] -4.5%

CC(C)C(NC(=O)OC(c1ccccc1)c1ccccc1)C(=O)NC(CSC(c1ccccc1)(c1ccccc1)c1ccccc1)C(=O)NCC(=O)OCc1ccccc1 (stereo not given)
inactive: [1] 4.45% | [2] 5.75% | [3] 4.55% | [4] -19.1% | [5] -10.8% | [6] 27.2%

COc1cc(C2C3=C(N=C4SC(C(C)=O)=C(C)N42)c2ccccc2CC3)cc(OC)c1OC (stereo not given)
inactive: [1] -30.4% | [2] -48.6% | [3] -22.2% | [4] 3.2% | [5] -35.7% | [6] -17.8%

O=C1/C(=C/c2ccc3c(c2)OCO3)SC2C=Nc3ccccc3N12 (stereo not given)
inactive: [1] -14% | [2] -20.3% | [3] 1.2% | [4] -7.45% | [5] 2.5% | [6] -8.65%

Cc1ccc(Cl)cc1NC(=O)C(Br)C(Br)C(=O)O (stereo not given)
active: [1] 93.2% | [2] 99.4% | [3] 99.5% | [4] 90.2% | [5] 99% | [6] 98.8%

CC(=O)n1oc2c(Br)cc(Br)cc2c1=O
inactive: [1] -0.75% | [2] 2.85% | [3] 3.7% | [4] -2.55% | [5] -1.05% | [6] 15.1%

COc1ccc2[nH]c3c4c(c5cc(C(C)(C)C)ccc5c3c2c1)C(=O)N(c1ccccc1)C4=O
inactive: [1] -12.8% | [2] -13.3% | [3] 3.1% | [4] 16.7% | [5] -14.2% | [6] -8.7%

O=C(O)c1ccc(Nc2nc3ccccc3nc2C(=O)O)cc1
inactive: [1] -19.2% | [2] -26.8% | [3] -33.2% | [4] 7.05% | [5] -13.2% | [6] -0.9%

COc1cc(Nc2cnc3cc(N)ccc3n2)cc(OC)c1OC
inactive: [1] -16.8% | [2] -33.8% | [3] -31.2% | [4] -16.2% | [5] -9.65% | [6] -45.5%

Cc1ccc(S(=O)(=O)N2CCCSCCN(S(=O)(=O)c3ccc(C)cc3)CCCSCC2)cc1
inactive: [1] -0.25% | [2] -32.5% | [3] -30.2% | [4] -9.4% | [5] -28.6% | [6] -24.4%

CC1(n2nc(-c3ccccc3)n(-c3ccccc3)c2=O)CSC1
inactive: [1] -8.4% | [2] -22.9% | [3] -31.1% | [4] -15.9% | [5] -15.8% | [6] -7.1%

Cc1ccc(/C(O)=C/C(=O)C(=O)NC23CC4CC(CC(C4)C2)C3)cc1
inactive: [1] 36.9% | [2] 15.3% | [3] 32.4% | [4] 24.9% | [5] 15.8% | [6] 23.4%

CC[C@@]1(O)C[C@H](OC2CC(N(C)C)C(OC3CC(O)C(OC4CC(O)C(O)C(C)O4)C(C)O3)C(C)O2)c2c(cc3c(c2O)C(=O)c2c(O)ccc(O)c2C3=O)[C@H]1C(=O)OC (stereo not given in full)
inactive: [1] -25.1% | [2] -14.8% | [3] -35% | [4] 4.3% | [5] 1.95% | [6] 7.45%

CC(=O)N1C(Nc2ccccc2)CCN1c1ccccc1 (stereo not given)
inactive: [1] -24.2% | [2] -31.5% | [3] -14.1% | [4] 10.9% | [5] 2.05% | [6] -8.35%

Cc1nc(=S)c2[nH]c(=S)[nH]c2[nH]1
inactive: [1] -2.7% | [2] -16.1% | [3] -3.8% | [4] -18.8% | [5] -1.9% | [6] -8.2%

C#CCN(C)C(C)=O
inactive: [1] 25.3% | [2] -3.3% | [3] 5.1% | [4] 10.8% | [5] 6.45% | [6] 13.6%

COC(=O)C(C(=O)C(=O)Nc1ccc([N+](=O)[O-])cc1[N+](=O)[O-])c1nc2ccc(Cl)cc2[nH]c1=O (stereo not given)
inactive: [1] 10.2% | [2] 10.6% | [3] 39% | [4] 20.2% | [5] 12.5% | [6] 25.5%

C#CC(C)(O)CCCCCC (stereo not given)
inactive: [1] 3.7% | [2] 16.4% | [3] 12% | [4] -4.05% | [5] 35% | [6] -7.1%

COCn1c(C(=O)c2ccc(OC)cc2)cc2ccccc21
inactive: [1] 7.45% | [2] 11.8% | [3] -3.9% | [4] -11.5% | [5] 16.1% | [6] 23.4%

OCC1C2C=CC(O2)[C@H]1CO (stereo not given in full)
inactive: [1] 1.65% | [2] -3.75% | [3] -11.8% | [4] -27.9% | [5] -24.9% | [6] -6.95%

CC(=O)N=C1N(/C=C2\C(=O)Oc3ccccc3C2=O)C(=O)/C(=C/c2ccccc2Cl)N1C
inactive: [1] -13.2% | [2] -21.9% | [3] -25.7% | [4] 10.2% | [5] -16.9% | [6] -8.35%

Cc1cc(S(=O)(=O)O)ccc1Cl
inactive: [1] -27.3% | [2] -8.2% | [3] -19.3% | [4] -38.9% | [5] -0.25% | [6] -31.8%

CCN(CC)CCn1c2ccccc2c(=O)c2c(O)ccc(O)c21
inactive: [1] 14.8% | [2] -1.3% | [3] 3.35% | [4] 4.45% | [5] 6.95% | [6] -0.55%

COc1ccc(NC(=O)Cc2cc3ccccc3oc2=O)cc1
inactive: [1] 8.05% | [2] 1.05% | [3] -3.75% | [4] -46.3% | [5] -0.3% | [6] 7.95%

O=C1CCC(O)=C1O
inactive: [1] -7.75% | [2] -11.4% | [3] 2.3% | [4] 26.5% | [5] -2.35% | [6] -0.25%

Cn1c(=O)nc2n(C)c3ccccc3cc-2c1=O
inactive: [1] 9.95% | [2] -12.4% | [3] -3.95% | [4] -6.85% | [5] -12.7% | [6] 1.8%

CCCCCCCCCCOc1ccc(C2=C(c3ccccc3)C(=O)C(c3ccccc3)=C2c2ccccc2)cc1
inactive: [1] 25.3% | [2] 10.4% | [3] 17.4% | [4] 14.9% | [5] -5.3% | [6] 3.6%

Cc1cc2c(c(C(=O)NCCC(=O)N[C@@H](C)C(=O)OCc3ccccc3)c1)Oc1c(cc(C)cc1C(=O)NCCC(=O)N[C@@H](C)C(=O)OCc1ccccc1)S2
inactive: [1] 24% | [2] 10.8% | [3] 30.1% | [4] 28.8% | [5] -9.8% | [6] 27.1%

C=CC(C)(CCC=C(C)C)OC(C)=O (stereo not given)
inactive: [1] 27.6% | [2] 5.75% | [3] 14.7% | [4] 1.9% | [5] 23.9% | [6] 34.7%

CN=C(NC#N)NCCSCc1nc[nH]c1C
inactive: [1] 20.3% | [2] 16.8% | [3] -17.5% | [4] -5.2% | [5] -16.6% | [6] -29.2%

CCC(=O)NC(Nc1cccc(F)c1)(C(F)(F)F)C(F)(F)F
inactive: [1] -28.5% | [2] -36.6% | [3] -20.7% | [4] 13.3% | [5] -20.9% | [6] -66.8%
